# Data taken from the supplement of paper PMC6555819.
# Columns and labels:
# Experiment in all cases: PBM binding z-score (relative to random genomic background probes); higher = stronger binding; sequences stand for … in GC…GCGATTGACAGCGTAGAATGAAGG
# [1] = test system: FXR:RXRa (NR concentration 270 nM, RXRa partner concentration 90 nM)
# Procedure, shortened: (§1)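 Ligand-free nuclear receptor dimers were bound for 1 h to custom Agilent 4×180K protein-binding microarrays. Detection used antibodies against each partner (one per run). Binding z-scores rest on regression-normalized fluorescence, with random background probes as the reference.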
# [2] = test system: LXRa:RXRa (NR concentration 270 nM, RXRa partner concentration 90 nM)
# Procedure, shortened: as §1
# [3] = test system: LXRa homodimer (NR concentration 270 nM)
# Procedure, shortened: as §1
# [4] = test system: LXRb:RXRa (NR concentration 270 nM, RXRa partner concentration 90 nM)
# Procedure, shortened: as §1
# [5] = test system: LXRb homodimer (NR concentration 270 nM)
# Procedure, shortened: as §1
# [6] = test system: PPARa:RXRa (NR concentration 270 nM, RXRa partner concentration 90 nM)
# Procedure, shortened: as §1
# [7] = test system: PPARg:RXRa (NR concentration 180 nM, RXRa partner concentration 90 nM)
# Procedure, shortened: as §1
# [8] = test system: PPARg:RXRa 270nM:90nM, anti-RXR (NR concentration 270 nM, RXRa partner concentration 90 nM)
# Procedure, shortened: as §1
# [9] = test system: PPARg:RXRa 30nM:10nM, anti-RXR (NR concentration 30 nM, RXRa partner concentration 10 nM)
# Procedure, shortened: as §1
# [10] = test system: PPARg:RXRa 90nM:30nM, anti-RXR (NR concentration 90 nM, RXRa partner concentration 30 nM)
# Procedure, shortened: as §1
Sequence,PBM binding z-score [1],PBM binding z-score [2],PBM binding z-score [3],PBM binding z-score [4],PBM binding z-score [5],PBM binding z-score [6],PBM binding z-score [7],PBM binding z-score [8],PBM binding z-score [9],PBM binding z-score [10]
CTCGAAAGGTCGGTTGAGGTAAGTATACGGATAA,1.93,1.41,-0.197,1.28,-0.165,2.34,0.4,0.787,0.0171,0.608
CCTTACGGGTCACTGACAGGTTATAGGATTTGGA,4.95,4.33,0.341,3.36,-0.182,5.09,4.36,4.46,1.48,3.55
ACTCGGAGGACAAAGGTCAGAGTTACGCCAGTGA,4.06,4.17,1.93,3.55,0.422,5.03,7.06,6.77,5.57,7.32
CGTCAAAGTTCAAGGTAACGTCACAGAAAGCAGC,6.25,5.64,2.77,3.46,1.24,4.71,4.58,5.27,2.34,4.03
CCAGACAGGTGAAAGGTAACCCAGTCTGGTACGC,0.66,0.713,-0.512,0.445,-0.0532,3.4,5.86,5.65,3.97,5.97
GTACCTAGGTGAATAGGTCGTTGATGAGTAGGCG,0.327,0.577,-0.19,0.185,-0.886,1.93,1.83,2.16,0.782,1.89
GCTCGGAGGACAAGGACAGAGCTTTGTCCGTAGA,-0.454,-0.825,-0.708,-0.936,-1.44,-0.604,-0.644,-0.934,-1.21,-1.04
AGAACGAGGGCACGCTGAGTTGATAGAAGAGTAG,0.553,0.362,-0.441,0.106,-0.925,2.09,2.05,1.54,0.398,1.11
TCTCGGAGGACACGAACGGTCAGAGCTCGACATC,0.632,0.398,0.0467,-0.277,-0.841,0.0396,0.0784,0.624,1.74,0.89
GCTAGTTGGTCAGTAAAAGGTCACACATCGGTCG,3.3,4.12,4.59,4.13,0.936,4.23,2.71,4.56,2.08,3.74
TCTGCTAGGTCAACGGTGGTCAGCTAATCTGCTA,3.59,2.75,-0.0402,1.6,-0.0139,3.54,3.35,3.81,2.45,3.42
CCTACTGGGCCATCAGGTCATTGATATCAACGTT,1.4,1.19,1.28,1.56,-0.271,2.79,2.68,3.7,1.46,3.18
CCTAGCAGGCCAATCTGGGTCACTAAAGGCTTGA,0.156,0.884,-0.513,0.511,-0.766,2.87,1.97,1.83,-0.068,0.891
ACTAGCAGGCCAAGGGCCACTCAAGATTAGTCCG,-0.56,-0.559,-0.856,-1,-1.27,0.699,2.13,3.13,1.28,2.51
TTACCAACGTGAAAGGTCGTTGATGCACGCCTTG,1.28,1.48,0.436,1.66,-0.169,2.84,2.46,4.26,2.49,4.17
CGTCCAAGGTCAATGCTAGGTCAGTGTAAGCATT,6.38,5.59,2.58,4.11,0.681,5,3.55,4.67,1.23,2.97
CATACAGGGTCAGCTACGCCAGAGTAGGGACGGC,4.39,3.1,0.0565,2.3,0.562,4.28,3.26,3.22,0.875,2.03
CCTACTGGGCCACGAAAGGTCATTTATTCAGTGA,3.85,5.32,6.04,4.6,1.31,4.47,4.58,4.66,1.87,4.02
TCGAGTAGCTTAGTCGGGGCATTCAGCCAACATA,-0.445,-0.555,-0.699,-0.343,-0.785,-0.102,-0.707,-0.0775,0.66,0.255

Sequence,PBM binding z-score [1],PBM binding z-score [2],PBM binding z-score [3],PBM binding z-score [4],PBM binding z-score [5],PBM binding z-score [6],PBM binding z-score [7],PBM binding z-score [8],PBM binding z-score [9],PBM binding z-score [10]
CATCCAAGGTCAGCAGGTCAGTGAAAGCGACGTG,6.25,4.68,1.66,3.31,0.653,4.79,4.86,4.71,1.81,3.37
ACAGACAGGAGAGTGAAGGTAACTCAGCTGGACG,0.399,-0.127,-0.128,0.0952,0.885,0.0627,0.928,0.616,0.213,0.343
CAAACTAGGTCACGAAATGTCAAAGTCGAATGAC,4.45,5.4,1.06,3.49,0.702,5.42,9.32,7.56,6.2,7.61
CAAACTAGGTCAAGGTCACAGTCGGTTTGTGCCA,6.76,5.24,3.28,4.15,0.607,6.25,9.88,8.18,6.72,8.13
CCAGACAGGCGAAAGGTAACTCAGTCTGGTACGC,-0.414,-0.478,-0.885,-0.448,-1.33,0.667,1.57,2.87,0.676,2.22
CGTACGAGGGCATGAGTTGATAGCAAATGCCGAT,0.342,0.419,-0.557,0.284,-0.608,1.23,1.11,1.07,0.157,0.878
TCTTGTGGATCAAAGGTTAAGAAAGCCGAAGCCT,1.78,1.88,0.101,2.08,0.0498,4.58,7.94,7.64,7.24,8.31
CGTCAAATTTCAAGGTAACGTAACAGAAAGCAGC,0.0505,-0.0464,0.101,0.163,-0.042,0.466,0.489,-0.149,0.0887,-0.0536
CCTGCTGGGCCAAGGTCATTGATCAGTCAAAGCA,3.6,3.06,0.626,2.99,-0.84,3.64,1.23,2.56,-0.0774,1.46
CGACCAAGGTGAACAAGGTCGTTGATTACTATTC,1.09,1.16,-0.248,1.83,-0.531,2.54,1.27,1.29,-0.0265,0.643
ATCTCTAGGTGACAAGTTCAGTGAAAGAGAGGAC,0.297,0.503,0.114,0.645,0.171,2.58,3.19,3.1,1.46,2.43
CGTCCAATGTCAAGGTCAGTGAAAGAGACTCGAA,2.47,1.92,0.422,1.76,0.286,2.67,0.791,1,-0.104,0.482
TCGAGTAGGTTACGAATGGGGCATTCAGCTTTCT,0.143,0.677,-0.52,0.42,-0.693,0.834,0.32,0.972,0.971,0.914
ACAGACAGATGATGAAGGTAACTCAGGCTATCAT,0.128,-0.0336,0.0406,0.0281,0.222,-0.128,0.719,-0.0905,0.15,-0.00308
CCTTTCGGGTCACTCCAGGTTATAGCATCGGAGT,4.95,7.32,2.02,5.17,0.836,4.58,3.15,3.78,1.09,2.75
GCTGCTAGGTCAACTGATGGTCAGTTAAAGCTCG,3.99,3.11,0.245,2.35,0.46,3.74,2.8,3.25,0.658,2.06
GCTTGTAGATCAAGGTTAAGTAAGACTAAGCTAA,0.31,0.866,-0.213,0.847,-0.28,1.8,1.15,2.27,0.377,1.78
AGTCAAAGTCCATCTAGGTAACGTAAGATATGCT,0.0265,-0.375,0.0157,-0.0801,-0.0793,0.13,0.685,0.325,0.277,0.00564
CCGAGTAGGTTATGGGTCATTCAGGCAACGGTGA,2.41,2.13,0.794,2.57,0.212,4.37,7.07,6.9,5.78,6.93
